Assay results taken from PubChem BioAssay (Tox21).
Records with an inconclusive call do not appear. Where a call stands in place of a potency, no number is given. Active and inactive are the calls of the source. The call rests on the fitted dose curve; in most records, active means well fitted cell-killing curve with a large enough effect in the repeat runs; inconclusive means weak or mixed curves; inactive means flat fitted curve, though single readings scatter.

Assay: qHTS assay to identify small molecule antagonists of the estrogen related receptor (ERR) signaling pathway - cell viability counter screen (AID 1224818);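 further: viability measured after 17.5 h of compound exposure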
Conditions: ERR reporter cell line viability counter screen; series mostly up to 46.1 µM
Outline: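 ERR cells, 2,000/well; 6 h settle at 37 C/5% CO2; compound pin transfer (DMSO); 17.5 h at 37 C; CellTiter-Fluor, 30 min, fluorescence read.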
Potency means the concentration at half of the fitted maximal effect.

Row | Compound | Potency
1 | CCCN(CCC)CCc1ccc(O)c(O)c1 | inactive
2 | CN(N=O)c1ccc(O)c(O)c1 | inactive
3 | Clc1cc(I)cc(Cl)c1NC1=NCCN1 | inactive
4 | O=C(O)[C@@H]1CCN1 | inactive
5 | C[N+]1(C)CCc2cc3c(cc2[C@H]1[C@@H]1OC(=O)c2c1ccc1c2OCO1)OCO3 | inactive
6 | CC(C)Oc1cccnc1N(C)C1CCN(Cc2ccccc2)CC1 | inactive
7 | COc1ccc2c(c1O)-c1cccc3c1[C@@H](C2)N(C)CC3 | inactive
8 | CC(C)(O)[C@@H]1[C@H]2OC(=O)[C@@H]1[C@]1(O)C[C@H]3O[C@]34C(=O)O[C@H]2[C@]14C (tested in a mixture with another compound) | inactive
9 | NCCc1ccc(S(=O)(=O)F)cc1 | inactive
10 | C[N+](C)(C)CC#CCN1CCCC1=O | inactive
11 | COc1cc(C(O)CN)ccc1O (stereo not given) | inactive
12 | NCCc1c[nH]c2ccc(O)cc12 | inactive
13 | C[C@H](Cc1ccc2c(c1)OC(C(=O)O)(C(=O)O)O2)NC[C@H](O)c1cccc(Cl)c1 | inactive
14 | CCCN1CCC[C@@H](c2cccc(O)c2)C1 | inactive
15 | NCCc1c[nH]c2ccccc12 | inactive
16 | COc1ccc(CNC(=O)/C=C/c2ccc3[nH]cc(CCN(C)C)c3c2)cc1 | inactive
17 | COc1ccc2[nH]c3c(c2c1)CCNC3 | inactive
18 | COc1ccc2c(c[n+](C)c3c4cc5c(cc4ccc23)OCO5)c1OC | 18.1 µM (active)
19 | C[C@H]1C2Cc3ccc(O)cc3[C@@]1(C)CCN2CC1CC1 | inactive
20 | NC(=NCCC[C@H](N)C(=O)O)N[N+](=O)[O-] | inactive

Row | Compound | Potency
21 | Oc1ccc2c3c1O[C@H]1c4[nH]c5c(c4C[C@@]4(O)[C@@H](C2)N(CC2CC2)CC[C@]314)C[C@@]1(O)[C@H]2Cc3ccc(O)c4c3[C@@]1(CCN2CC1CC1)[C@H]5O4 | inactive
22 | Cc1sc2ccccc2c1CC1=NCCN1 | inactive
23 | CNCCc1c[nH]c2ccc(O)cc12 | inactive
24 | CCOC(=O)c1ncn2c1[C@@H]1CCCN1C(=O)c1cc(OC)ccc1-2 | inactive
25 | Nc1ncnc2c1ncn2[C@@H]1O[C@H](COP(=O)(O)CP(=O)(O)OP(=O)(O)O)C(O)[C@H]1O (stereo not given in full) | inactive
26 | C[N+]1(C)CCC(OC(=O)C(c2ccccc2)c2ccccc2)CC1 | inactive
27 | CC(C)CC(NP(=O)(O)O[C@@H]1O[C@@H](C)[C@H](O)[C@@H](O)[C@H]1O)C(=O)NC(Cc1c[nH]c2ccccc12)C(=O)O (stereo not given in full) | inactive
28 | CN1C2CCC1CC(OC(c1ccccc1)c1ccccc1N)C2 (stereo not given) | inactive
29 | CCN1C[C@@]2(COC)C3[C@@H](OC)C4[C@H]1C3([C@@H]1C[C@@]3(O)[C@H](OC(=O)c5ccccc5)[C@@H]1[C@]4(OC(C)=O)[C@@H](O)[C@@H]3OC)[C@H](OC)C[C@H]2O | inactive
30 | CC(C)(C)OC(=O)NC1[C@H]2CNC[C@@H]12 (stereo not given in full) | inactive
31 | S=C(NC1CCCCC1)N1CCC(c2cnc[nH]2)CC1 | inactive
32 | N[C@@]1(C(=O)O)CC[C@@H](C(=O)O)C1 | inactive
33 | C[N+]1(C)CCN(c2ccccc2)CC1 | inactive
34 | C=CCN1CCC23c4c5ccc(O)c4O[C@H]2C(=O)CC[C@@]3(O)C1C5 (stereo not given in full) | inactive
35 | OCc1cnc[nH]1 | inactive
36 | C#CCOC(=O)C1=CCCN(C)C1 | inactive
37 | CCCN1CCc2cc(O)cc3c2[C@H]1Cc1ccc(O)c(O)c1-3 | inactive
38 | CS(=N)(=O)CC[C@H](N)C(=O)O (stereo not given in full) | inactive
39 | NC1CCc2cc(O)c(O)cc2C1 (stereo not given) | inactive
40 | O=C(N[C@H]1CN2CCC1CC2)c1ccc(Cl)cc1 | inactive
